Screens: PubChem, National Center for Advancing Translational Sciences (NCATS)
Sampled rows, rich in hits. Any-hit rate of the full collection: about 10%.
G9a inh – G9a (human) methyltransferase inhibition; G9a H3K9 monomethylation, AlphaScreen, 2 h; Potency, µM (titrated, usually from 102 µM), for inactives: top-dose activity, negative = inhibition, hits mostly inhibitors; AID 504332; actives 8.8% (n = 350,000); Q96KQ7; also: % is scaled to controls: 0 for no effect and ±100 for the full control effect; nearly all actives have a fitted effect of over 75% in size
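Compounds were preincubated with 20 nM G9a for 15 min, after which biotinylated H3K9 peptide (500 nM) and SAM (20 uM) started a 2 h room-temperature reaction. Monomethylated product was quantified by antibody-based AlphaScreen chemiluminescence.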
GLS inhibitor – glutaminase GLS (human) inhibition. O94925. GLS enzymatic activity, qHTS titration. Potency, µM (doses to about 45.5 µM), for inactives: top-dose activity change, negative = inhibition, hits mostly inhibitors. actives 0.21% (n = 410,000). AID 624170; also: % is scaled to controls: 0 for no effect and ±100 for the full control effect
Target sequence (O94925 whole entry, looked up): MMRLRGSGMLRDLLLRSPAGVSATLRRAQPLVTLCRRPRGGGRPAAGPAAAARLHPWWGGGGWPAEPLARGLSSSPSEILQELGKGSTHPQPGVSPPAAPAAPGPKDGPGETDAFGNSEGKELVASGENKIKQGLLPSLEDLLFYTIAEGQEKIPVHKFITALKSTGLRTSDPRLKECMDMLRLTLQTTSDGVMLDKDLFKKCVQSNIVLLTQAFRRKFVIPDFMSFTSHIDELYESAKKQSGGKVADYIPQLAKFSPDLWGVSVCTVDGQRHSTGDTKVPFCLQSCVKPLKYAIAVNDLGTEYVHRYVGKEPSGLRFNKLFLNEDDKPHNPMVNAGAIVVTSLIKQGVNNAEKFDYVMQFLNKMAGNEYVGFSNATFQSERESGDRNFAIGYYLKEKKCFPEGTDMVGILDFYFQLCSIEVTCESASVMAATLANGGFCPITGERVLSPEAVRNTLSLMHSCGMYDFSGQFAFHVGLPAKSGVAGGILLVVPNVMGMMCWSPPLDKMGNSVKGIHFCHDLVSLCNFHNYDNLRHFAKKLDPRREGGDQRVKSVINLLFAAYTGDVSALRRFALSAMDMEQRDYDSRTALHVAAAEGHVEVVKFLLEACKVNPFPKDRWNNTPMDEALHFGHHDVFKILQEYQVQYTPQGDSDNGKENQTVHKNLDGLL
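Human kidney-isoform GLS in 45 mM KH2PO4 pH 8.2, 0.02% Tween-20, with compound, started with 1mM L-Glutamine (added stock). Glutamate oxidase/HRP/Amplex red coupled fluorescence read at start and after 30 min at RT.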
JMJD2A Tudor inh – blocks the human JMJD2A Tudor domain; AlphaScreen JMJD2A-Tudor / H3K4me3 peptide binding; Potency, µM (series often up to 114 µM), without a hit: at the highest dose activity change, negative = inhibition, actives largely listed as inhibitors; actives 4.4% (n = 390,000); AID 504339; also: % is scaled to controls: 0 for no effect and ±100 for the full control effect; nearly all actives have a fitted effect of over 50% in size
HP1b binding inh – inhibitors of HP1-beta chromodomain binding to methylated histone tails; P83916; AlphaScreen HP1-beta / biotin-H3K9me3 peptide binding; Potency, µM (series often up to 114 µM), for the others: at the highest dose activity change, negative = inhibition, actives largely listed as inhibitors; actives 0.56% (n = 390,000); AID 540317; also: nearly all actives have a fitted effect of over 70% in size
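Compound inhibition of the preformed complex between 50 nM HP1-beta and 50 nM biotinylated H3K9me3 peptide was read by AlphaScreen. Buffer was PBS pH 7.4 with 0.01% Tween-20. Incubations ran 30 min at room temperature, with 10 ug/mL donor/acceptor beads.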
BAZ2B inh – BAZ2B (human) inhibition | AlphaScreen BAZ2B-H3K14Ac peptide displacement | actives 4.4% (n = 360,000) | Potency, µM (titrated, usually from 114 µM), for the others: top-dose activity change, negative = inhibition, actives largely listed as inhibitors | Q9UIF8; also: % is scaled to controls: 0 for no effect and ±100 for the full control effect; nearly all actives have a fitted effect of over 60% in size
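BAZ2B (50 nM) with biotin-H3(5-23)K14Ac peptide (50 nM) in PBS pH 7.4, 0.01% Tween-20, preformed 30 min, then compound 30 min at room temperature; top concentration 110uM. AlphaScreen streptavidin donor/nickel chelate acceptor beads (10 ug/mL final), 20 min dark, signal read.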
* hit, by the source's call; ? = inconclusive; . = no result given; [ ] = remark or other dose. Calls follow the shape of the dose curve; as a rule, active = well fitted curve in the direction sought with a large enough effect; inconclusive = small, poorly fitted or top-dose-only effect, or another doubt; inactive = no such curve, though single readings can be large; an effect the other way counts as inactive or inconclusive. Potency is read from the fitted curve at half-maximal effect.

SMILES	G9a inh	GLS inhibitor	JMJD2A Tudor inh	HP1b binding inh	BAZ2B inh
COc1cc2ccccc2cc1C(=O)N/N=C/c1cccs1	.	0.9%	.	.	.
COc1ccc(N2CC(C(=O)Nc3nnc(SCC(=O)N4CCCC4)s3)CC2=O)cc1 (stereo not drawn)	.	2.0%	-19.9%	22.4%	-8.0%
CCCN1CCc2c(sc3nc(SC)n(-c4ccccc4)c(=O)c23)C1	?	-12.7%	-21.1%	19.4%	-4.6%
COC(=O)C(CSCc1ccccc1)NC(=O)CSc1nc(C)cc(=O)[nH]1 (stereo not drawn)	-0.2%	0.9%	50.1µM*	-1.6%	2.9%
Cc1ccc(NC(=O)COc2ccc(N(C)C(=O)C(C)(C)C)cc2)cc1S(=O)(=O)N1CCCCC1	.	-0.9%	-26.5%	15.5%	.
Cc1ccc(-n2nc(C(=O)N(C)Cc3ccccc3)c3c4ccccc4n(C)c3c2=O)cc1	-28.7%[59 µM]	8.9%	-6.8%	23.8%	5.2%
Cc1cc(Nc2ccccc2)c2c([N+](=O)[O-])ccc(C)c2n1	11.2µM*	1.2%	50.1µM*	?	28.2µM*
CCOC(=O)c1nc(NNC(=O)c2ccc([N+](=O)[O-])cc2)sc1C	44.7µM*	7.0%	?	-12.7%	?
COc1ccccc1NC(=S)NC(=O)CCCOc1ccc(Cl)cc1Cl	4.2%	21.0%	-16.3%	12.4%	-9.0%
COCCNCC(=O)Nc1nc(C)cs1	8.91µM*	38.8%	?	14.7%	31.6µM*
CN1CCC(N(C)S(=O)(=O)c2ccc(NC(=O)COc3ccc([N+](=O)[O-])cc3)cc2)CC1	12.6µM*	4.8%	-11.0%	23.7%	?
CCOC(=O)N1CCc2c(sc(NCc3ccc(N(C)C)cc3)c2C(=O)Nc2ccccc2OCC)C1	3.16µM*	18.3%	12.6µM*	?	8.91µM*
O=C(CCCSc1ccccc1)Nc1nc(-c2ccco2)c(-c2ccco2)s1	?	1.1%	39.8µM*	28.2µM*	22.4µM*
COc1ccc(C2CC(=O)Oc3c(C(CCN4CCOCC4)c4ccc5c(c4)OCO5)c(OC)cc(OC)c32)cc1 (stereo not drawn)	.	.	56.2µM*	-27.6%	.
O=C(CSc1ccc2nnc(-c3ccncc3)n2n1)Nc1ccc2c(c1)OCCO2	-1.8%	-10.6%	-6.2%	21.9%	1.1%
CCOC(=O)C1=C(N)n2c(s/c(=C/c3ccccc3)c2=O)=C(C(=O)OCC)C1c1ccccc1 (stereo not drawn)	12.3%	.	.	.	-24.2%[57.1 µM]
CCOC(=O)C1=C(N)n2c(s/c(=C\c3ccco3)c2=O)=C(C(=O)OC(C)C)C1c1ccco1 (stereo not drawn)	28.2µM*	12.2%	?	-29.0%	?
O=C(Nc1ccc(Oc2ccc(NC(=O)c3ccco3)c(NC(=O)c3ccco3)c2)cc1)c1ccco1	-14.0%[59 µM]	2.8%	-22.6%	5.01µM*	-21.5%
O=C(CSc1nnc(NC(=O)C2CC(=O)N(c3ccc(F)cc3)C2)s1)NC1CCCC1 (stereo not drawn)	25.1µM*	7.7%	-15.3%	41.2%	-18.7%
CC(C)(C)c1ccc(S(=O)(=O)NC(=O)C2(C)CCN2C(=O)C2CC2)cc1 (stereo not drawn)	.	1.2%	.	.	.
c1ccc(OCc2ccc(CCCN3CCOCC3)cc2)cc1	11.8%[12.7 µM]	4.7%	-19.0%	6.4%	-4.5%
Cc1ccc(C(=O)CSc2nc(C)cc(=O)[nH]2)cc1	50.1µM*	-0.6%	-14.4%	60.7%	-3.1%
Oc1ccc(C=Nc2ccc(N3CCOCC3)cc2)c(O)c1	1.58µM*	96.6%	22.4µM*	?	?
CCS(=O)(=O)C1=NSC2=NC(=O)/C(=C\c3ccc(OC(=O)c4ccco4)cc3)C(=N)N21	44.7µM*	25.2%	-18.8%	8.4%	?
COC(=O)C1=C(C(=O)OC)[C@@H]2N(C)c3ccccc3[C@@]23C[C@@H](C(=O)OC)N(C(=O)c2cc(C)oc2C)C3=N1	-17.2%[59 µM]	21.9%	?	-5.3%	?
OC(CNCC(c1ccc(Cl)cc1Cl)c1c[nH]c2ccccc12)c1ccccc1 (stereo not drawn)	50.1µM*	-4.5%	35.5µM*	?	?
